Test results from PubChem BioAssay.
Activity calls are given as the source filed them.

What was measured:
[1] = E. coli DRC41 culture turbidity changes, primary screen, E. coli filamentation inducer project, strain DRC41, OD650, 48 h (AID 1152);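 note: E. coli MC1000 strain DRC41 lacking acrAB efflux pump and sulA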; conditions: E. coli DRC41 (acrAB sulA), higher = more signal, called active from +8 up or from −8 down
[2] = small-molecule binders of probe aLefty1, primary screen, biochemical, small-molecule microarray, 635/667 nm fluorescence (AID 1153); conditions: higher = more signal;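 note: score merges spot fluorescence with signal-to-noise ratio from the scanned slide images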
[3] = PSAC antagonists in infected red cells, primary screen, cell-based, P. falciparum Indochina, OD700, 1 h (AID 1154); conditions: P. falciparum Indochina infected RBC osmotic lysis, higher = more signal, called active from +8 up or from −8 down
[4] = PSAC antagonists in infected red cells, primary screen, cell-based, P. falciparum Indochina, OD700, 2 h (AID 1155);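 note: lysis reports solute entry through the parasite surface anion channel PSAC; channel blockers reduce lysis of infected cells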; conditions: P. falciparum Indochina infected erythrocytes, osmotic lysis OD700; higher = more signal, called active from +8 up or from −8 down
[5] = osmotic lysis modulators in infected erythrocytes, primary screen, PSAC antagonist project, cell-based, P. falciparum Indochina, OD700, 3 h (AID 1156); conditions: higher = more signal, called active from +8 up or from −8 down
[6] = PSAC antagonists in infected red cells, primary screen, cell-based, P. falciparum Indochina, OD700, 18 h (AID 1157); conditions: P. falciparum Indochina infected erythrocytes, osmotic lysis OD700, 18 h; higher = more signal, called active from +8 up or from −8 down
[7] = modulators of S6 phosphorylation in cells, primary screen, cell-based, A549, cytoblot, luminescence, serum-stimulated (AID 1158); conditions: A549 phospho-S6 cytoblot, 5 h, higher = more signal;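 note: serum-stimulated A549 lung adenocarcinoma cells; signal is phosphorylated S6 detected by cytoblot immunostaining with HRP secondary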
[8] = biological target: NADPH oxidase 2 (Homo sapiens) (UniProt P04839); test: NOX2-dependent H2O2 signal modulators, primary screen, NOX inhibitor project, cell-based, HEK293-NOX2, PMA-stimulated, Amplex Red fluorescence (AID 1159); conditions: 45 min, higher = more signal, called active from +8 up or from −8 down; note: test concentration not given here
Chain of NADPH oxidase 2 (Homo sapiens) (P04839 whole entry, looked up): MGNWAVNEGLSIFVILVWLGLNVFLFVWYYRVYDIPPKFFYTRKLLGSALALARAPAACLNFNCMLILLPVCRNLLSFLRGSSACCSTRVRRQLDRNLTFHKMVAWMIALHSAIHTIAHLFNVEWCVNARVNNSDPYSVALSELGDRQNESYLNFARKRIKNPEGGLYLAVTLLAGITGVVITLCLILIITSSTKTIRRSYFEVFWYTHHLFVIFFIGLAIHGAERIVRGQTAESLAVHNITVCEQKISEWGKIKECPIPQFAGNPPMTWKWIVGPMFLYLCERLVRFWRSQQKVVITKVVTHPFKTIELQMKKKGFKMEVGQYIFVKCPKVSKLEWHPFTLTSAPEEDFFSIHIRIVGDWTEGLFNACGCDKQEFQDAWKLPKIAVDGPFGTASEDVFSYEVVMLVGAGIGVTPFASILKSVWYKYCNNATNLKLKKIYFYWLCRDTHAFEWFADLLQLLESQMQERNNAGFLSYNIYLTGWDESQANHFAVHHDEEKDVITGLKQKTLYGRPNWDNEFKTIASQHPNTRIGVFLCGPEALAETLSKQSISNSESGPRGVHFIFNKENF

[9] = biological target: NADPH oxidase 4 (Homo sapiens) (UniProt Q9NPH5); test: NOX4-dependent H2O2 signal modulators, primary screen, NOX inhibitor project, cell-based, HEK293-NOX4, tetracycline-induced, Amplex Red fluorescence (AID 1160); conditions: 45 min, higher = more signal, called active from +8 up or from −8 down
Chain of NADPH oxidase 4 (Homo sapiens) (Q9NPH5 whole entry, looked up): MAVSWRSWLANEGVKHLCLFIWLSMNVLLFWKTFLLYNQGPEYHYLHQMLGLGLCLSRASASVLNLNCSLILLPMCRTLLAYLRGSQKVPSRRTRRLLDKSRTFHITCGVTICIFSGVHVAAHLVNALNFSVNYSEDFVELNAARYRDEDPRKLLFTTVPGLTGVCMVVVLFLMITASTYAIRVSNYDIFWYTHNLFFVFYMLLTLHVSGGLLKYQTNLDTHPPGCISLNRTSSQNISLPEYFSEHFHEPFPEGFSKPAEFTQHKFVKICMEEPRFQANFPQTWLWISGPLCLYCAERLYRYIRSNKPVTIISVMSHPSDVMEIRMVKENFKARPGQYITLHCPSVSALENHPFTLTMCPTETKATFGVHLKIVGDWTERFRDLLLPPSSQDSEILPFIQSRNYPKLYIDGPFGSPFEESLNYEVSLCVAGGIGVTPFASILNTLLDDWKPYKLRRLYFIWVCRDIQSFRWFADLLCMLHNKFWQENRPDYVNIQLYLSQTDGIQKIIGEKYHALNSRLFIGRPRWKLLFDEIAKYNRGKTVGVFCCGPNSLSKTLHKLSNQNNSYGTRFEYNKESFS

[10] = biological target: NADPH oxidase 5 (Homo sapiens) (UniProt Q96PH1); test: NOX5-dependent H2O2 signal modulators, primary screen, NOX inhibitor project, cell-based, HEK293-NOX5, Amplex Red fluorescence (AID 1161); conditions: HEK293-NOX5, ionomycin, 45 min, higher = more signal
Chain of NADPH oxidase 5 (Homo sapiens) (Q96PH1 whole entry, looked up): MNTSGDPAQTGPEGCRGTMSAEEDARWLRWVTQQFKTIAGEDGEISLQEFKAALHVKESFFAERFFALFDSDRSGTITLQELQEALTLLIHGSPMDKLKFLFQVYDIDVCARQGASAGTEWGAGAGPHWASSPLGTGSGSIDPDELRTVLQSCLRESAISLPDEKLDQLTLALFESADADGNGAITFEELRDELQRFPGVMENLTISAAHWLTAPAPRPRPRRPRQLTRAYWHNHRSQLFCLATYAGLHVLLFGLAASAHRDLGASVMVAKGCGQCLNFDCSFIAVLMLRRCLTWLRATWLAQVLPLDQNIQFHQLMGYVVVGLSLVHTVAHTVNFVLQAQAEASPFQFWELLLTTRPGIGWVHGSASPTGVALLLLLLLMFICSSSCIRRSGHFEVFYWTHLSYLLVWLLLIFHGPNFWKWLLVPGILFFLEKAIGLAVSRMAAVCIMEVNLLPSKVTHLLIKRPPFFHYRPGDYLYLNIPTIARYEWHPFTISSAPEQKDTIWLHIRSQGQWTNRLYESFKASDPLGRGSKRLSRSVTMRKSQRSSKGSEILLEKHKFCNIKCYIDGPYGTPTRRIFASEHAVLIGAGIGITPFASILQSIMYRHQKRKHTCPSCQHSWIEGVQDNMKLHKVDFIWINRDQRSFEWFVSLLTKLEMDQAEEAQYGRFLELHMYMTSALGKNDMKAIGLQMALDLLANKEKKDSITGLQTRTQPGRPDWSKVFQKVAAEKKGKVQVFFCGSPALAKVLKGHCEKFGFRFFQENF

[11] = A549 cell viability effects, profiling panel, calcein-AM fluorescence, 48 h, basal (AID 1162); conditions: higher = more signal; note: test concentration not given here
[12] = adipocyte viability effects, profiling panel, cell-based, 3T3-L1 adipocytes, calcein-AM fluorescence, 48 h, basal (AID 1163); conditions: 3T3-L1 adipocytes viability, higher = more signal; note: test concentration not given here
[13] = HepG2 cell viability effects, profiling panel, calcein-AM fluorescence, 48 h, basal (AID 1164); conditions: higher = more signal; note: test concentration not given here
[14] = MM1S cell viability effects, profiling panel, calcein-AM fluorescence, 48 h, basal (AID 1165); conditions: higher = more signal;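 note: viability of MM1S multiple myeloma cells under basal unstimulated conditions; test concentration not given here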
[15] = basal RPMI8226 viability, no added stimulus, profiling panel, cell-based, calcein-AM fluorescence, 48 h, PK04 Diversity Set (AID 1166); conditions: RPMI8226 myeloma viability, higher = more signal;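 note: cells grown under basal conditions without added stimulus; test concentration not given here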
[16] = basal HepG2 mitochondrial membrane potential changes, profiling panel, cell-based, JC-1 fluorescence, 24 h, 100 nL compound (AID 1167); conditions: higher = more signal; note: test concentration not given here
[17] = basal 3T3-L1 adipocyte mitochondrial potential changes, profiling panel, cell-based, JC-1 fluorescence, 3T3-L1 adipocytes, 24 h, 100 nL compound (AID 1168); conditions: JC-1 mitochondrial fluorescence, higher = more signal, called active from +8 up or from −8 down; note: test concentration not given here
[18] = basal RPMI8226 mitochondrial membrane potential changes, profiling panel, cell-based, JC-1 fluorescence, 24 h, 100 nL compound (AID 1169); conditions: RPMI8226 myeloma, JC-1 mitochondrial potential fluorescence, higher = more signal; note: test concentration not given here
[19] = basal MM1S mitochondrial membrane potential changes, profiling panel, cell-based, JC-1 fluorescence, 24 h, 100 nL compound (AID 1170); conditions: higher = more signal; note: test concentration not given here
[20] = A549 lung cancer cell viability effects, profiling panel, resazurin fluorescence, 24 h, PK04 Diversity Set (AID 1171); conditions: higher = more signal, called active from +8 up or from −8 down; note: test concentration not given here

Row | SMILES | z-score [1] | composite z-score [2] | z-score [3] | z-score [4] | z-score [5] | z-score [6] | z-score [7] | z-score [8] | z-score [9] | z-score [10] | z-score [11] | z-score [12] | z-score [13] | z-score [14] | z-score [15] | z-score [16] | z-score [17] | z-score [18] | z-score [19] | z-score [20]
1 | Cc1ccc(S[C@]2(C(=O)NCCN3CCOCC3)CC(=O)N(Cc3ccccc3)[C@@H]2c2ccc(CO)cc2I)cc1 | 0.434 (inactive) | 0.0752 | 8.54 (active) | 0.37 (inactive) | 1.13 (inactive) | -1.19 (inactive) | 2.42 | 1.99 (inactive) | -2.89 (inactive) | 0.422 | -0.242 | 1.1 | -0.705 | -2.08 | -2.5 | 0.119 | -0.688 (inactive) | -0.383 | -2.44 | 0.394 (inactive)
2 | CN(C)CCCC[C@@H]1NC(=O)[C@H]2C[C@@H](C(=O)NCCCCCNC(=O)CS)[C@@H](c3cccc(OCCO)c3)N2C1=O | -0.728 (inactive) | -0.0601 | 2.9 (inactive) | 0.55 (inactive) | -0.744 (inactive) | 0.203 (inactive) | -0.534 | 1.76 (inactive) | 0.749 (inactive) | 1.13 | 0.33 | -0.0603 | 0.0814 | -0.649 | -0.0199 | -0.246 | -0.034 (inactive) | 0.0925 | 0.0356 | -0.0288 (inactive)
3 | Cc1ccc(S[C@]2(C(=O)NCC(F)(F)F)CC(=O)N(C(C)C)[C@@H]2c2ccc(CO)cc2I)cc1 | 0.302 (inactive) | 0.108 | 4.6 (inactive) | 0.383 (inactive) | 0.24 (inactive) | 0.548 (inactive) | 0.303 | 1.81 (inactive) | -2.38 (inactive) | 1.5 | 0.553 | 0.837 | -0.0366 | -2.2 | -2.73 | 0.409 | -0.374 (inactive) | -0.815 | -1.12 | 0.683 (inactive)
4 | COC(=O)[C@@]1(Cc2ccc(OC)cc2)[C@H]2c3cc(C(=O)N(C)C)n(Cc4cccc5ccccc45)c3C[C@H]2CN1C(=O)c1ccccc1 | -1.27 (inactive) | 0.468 | 2.33 (inactive) | -0.206 (inactive) | 1.19 (inactive) | -1.39 (inactive) | 2.11 | -3.14 (inactive) | -1.83 (inactive) | -4.62 | -1.62 | 1.26 | -0.0664 | -0.623 | -2.08 | 3.37 | -0.669 (inactive) | -0.127 | -1.41 | -1.92 (inactive)
5 | O=C1OCCC/C=C\[C@H]2OC34C=CCN(Cc5ccccc5)C(=O)[C@H]3N(CCCCCCO)C(=O)[C@@H]4C12 (stereo not given in full) | 1.19 (inactive) | -0.0576 | 2.96 (inactive) | 0.141 (inactive) | 0.59 (inactive) | 0.524 (inactive) | 0.0169 | 1.12 (inactive) | 0.279 (inactive) | 1.88 | 2.3 | 0.0451 | 0.685 | 1.85 | 1.05 | 1.54 | 0.948 (inactive) | 0.44 | -1.11 | 1.28 (inactive)
6 | C=C(COC)/C(=C/C[C@H](OC(=O)c1ccncc1)c1ccc(OCCO)cc1)c1cnc2ccccc2c1 | -0.469 (inactive) | 0.062 | 20 (active) | 3.18 (inactive) | 1.47 (inactive) | 0.848 (inactive) | 0.123 | -0.294 (inactive) | -0.192 (inactive) | -0.608 | 1.54 | 0.317 | -0.303 | -1.98 | 0.0703 | -0.232 | -0.472 (inactive) | 0.147 | -0.799 | 0.67 (inactive)
7 | CCOC(=O)[C@H]1CC=C2CC1C(=O)N1CCC[C@@H]1[C@@H]2O[Si](C)(C)C(C)(C)C (stereo not given in full) | -0.94 (inactive) | -0.471 | 2.09 (inactive) | 0.493 (inactive) | -0.42 (inactive) | 0.378 (inactive) | -0.409 | 0.461 (inactive) | -0.625 (inactive) | -3.9 | -1.63 | 0.312 | -1.43 | -2.85 | -4.07 | -2.25 | -1.07 (inactive) | -1.06 | 0.167 | 3.69 (inactive)
8 | COC(=O)[C@@]1(Cc2ccccc2)[C@H]2c3cc(C(=O)N4CCCC4)n(CC4CC4)c3C[C@H]2CN1C(=O)c1ccccc1 | -1.47 (inactive) | 1.54 | 1.15 (inactive) | 0.194 (inactive) | 1.68 (inactive) | 0.69 (inactive) | 0.222 | -0.295 (inactive) | -2.68 (inactive) | -2.49 | -1.46 | 0.643 | -0.303 | -0.39 | -2.15 | 1.51 | -1.77 (inactive) | -0.516 | -0.569 | -1.51 (inactive)
